Screens as filed in PubChem.
Only some compounds are listed: those with a hit (about 0.9% of all), similar ones and a draw of the others.
Calb FLC – C. albicans growth inhibition with fluconazole, primary screen, CaCi-2 strain, Alamar Blue fluorescence; C. albicans CaCi-2 (fluconazole-resistant clinical isolate) + fluconazole, 48 h; growth inhibition, % (no concentration beside the values); actives 0.57% (n = 300,000);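 active = growth inhibition above about 58% in most replicates, limit read from the data, passing the limit was not always enough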;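 also: all wells also contain fluconazole at 8 µg/ml as a sub-toxic cotreatment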
E coli growth-1 – E. coli V3065 growth inhibition, primary screen, counter-screen for AddAB inhibitor project, absorbance, OD600 | actives 0.27% (n = 330,000) | inhibition, % at 11.9 µM | 18 h;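 active = inhibition above the campaign's mean inhibition across all tested compounds plus 3 SD, cut at about 9.9% in these data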;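 also: uninfected addAB+ strain grown without phage in ampicillin broth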
phage Ecoli inh – growth loss of phage-infected E. coli, primary screen, RecBCD inhibitor project, absorbance, with phage, HTS. inhibition, % at 11.9 µM. actives 0.26% (n = 360,000). AID 651602, 2012; in the data active = inhibition above about 11%
Tat export inh – E. coli Tat export inhibitors, primary screen, MC4100, TorA-mCherry reporter, fluorescence, single point. actives 0.036% (n = 340,000). inhibition, % at 10 µM;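 active = mean replicate inhibition at least 50% and at least half of replicates individually reaching 50%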;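 also: exported cargo escapes ClpAP degradation while cytoplasmic cargo is degraded and loses fluorescence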
E coli growth-2 – E. coli growth inhibition, primary screen, OD600. Escherichia coli growth, 23 h; active compounds read low. OD600 absorbance (test concentration not listed). actives 0.21% (n = 330,000). AID 1053175, 2014;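 active = OD600 absorbance below the run mean of sample wells minus 3.6 SD, in any replicate, cut at about 0.56 in these data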
AddAB inh – growth inhibition of E. coli expressing H. pylori AddAB, primary screen, AddAB inhibitor project, absorbance; actives 0.29% (n = 330,000); inhibition, % at 11.9 µM; AID 435030, 2010; in the data active = inhibition above about 12%
Numbers stand for hits; - = inactive; . = no result shown.

SMILES | Calb FLC | E coli growth-1 | phage Ecoli inh | Tat export inh | E coli growth-2 | AddAB inh
COc1ccc(-n2nc(C(=O)NCC(=O)Nc3cccc(NC(C)=O)c3)c3ccccc3c2=O)cc1 | - | - | - | - | 0.571 | -
Cc1cc(C)nc(SCC(=O)NN=Cc2cccnc2)n1 | . | . | . | . | - | .
Nc1scc2c(C(=O)NN=Cc3ccc(Cl)cc3)nn(-c3ccccc3)c(=O)c12 | . | . | . | . | - | .
CCOc1ccc2[nH]c3c(NCCC(C)C)ncnc3c2c1 | - | . | - | - | 0.5 | .
CCSc1nnc(NC(=O)c2ccccn2)s1 | - | 10.8 | - | - | - | -
COc1cccc(NC(=O)c2ccc3c(c2)N(C)CCS3)c1 | - | - | - | - | - | -
Oc1c(Br)cc(Br)cc1/C=N/Nc1ccc(Cl)nn1 | 83.1 | - | - | - | . | -
Cc1cccc(Nc2nc(NCc3ccco3)c3ccccc3n2)c1 | - | - | - | - | 0.43 | -
O=C(CSCc1cccc(CSCC(=O)Nc2ccccc2)n1)Nc1ccccc1 | 111 | - | - | - | - | -
CC(=O)[C@@]1(O)CCC2C3CCC4=CC(=O)CC[C@]4(C)C3C(O)C[C@@]21C (stereo partly drawn) | . | . | . | . | - | .
COc1ccccc1NC(=O)CN1CCN(c2ccccc2F)CC1 | - | - | - | - | - | -
O=C(O)C=CC(=O)NCCC1=CCCCC1 | . | . | . | . | - | .
C#CCOCCOCCOCCNc1nc(N2CCN(C(=O)Cn3cc(CCCCN)nn3)CC2)nc(N2CCN(C(=O)C(C(C)CC)n3cc(CCCCN)nn3)CC2)n1 (stereo not drawn) | . | . | . | . | - | .
Cc1ccc(NC2=CC(=O)C(=O)c3ccccc32)c(C)c1 | . | - | - | - | - | -
CS/C(=N\S(=O)(=O)c1cccs1)Nc1ccc(Cl)cc1 | 85 | - | - | - | - | -
Oc1ccc(CN2CCc3ccccc3C2)c2cccnc12 | - | - | - | - | 0.47 | -
Cc1onc(-c2ccccc2)c1C(=O)NN=Cc1ccc(O)c([N+](=O)[O-])c1 | . | . | . | . | - | .
Cc1ccc(NC(=S)NC(CO)C(O)c2ccc([N+](=O)[O-])cc2)cc1 (stereo not drawn) | - | - | - | - | - | -
O=C(Cc1ccc(Br)cc1)Nc1ncc([N+](=O)[O-])s1 | - | - | - | - | - | -
Cc1cccc(NC2=NC(=S)N(c3cccc(C(=O)O)c3)C23CCCCC3)c1 | 104 | - | - | - | - | -
CC/C(C)=N/Nc1cccc([N+](=O)[O-])c1 | 92 | - | - | - | . | -
O=C(CCCCCN1C(=O)c2cccc3cccc(c23)C1=O)N1CCOCC1 | 107 | - | - | - | - | -
CCCCCCN1Cc2ccccc2C1 | - | - | - | - | - | -
C(=Nc1nccs1)c1c[nH]c2ccccc12 | . | . | . | . | - | .
COc1ccc(-n2nc(C(=O)NCC(=O)N3CCCC3)c3ccccc3c2=O)c(OC)c1 | - | - | - | - | - | -
SMILES | Calb FLC | E coli growth-1 | phage Ecoli inh | Tat export inh | E coli growth-2 | AddAB inh
Oc1ccc(CN2CCC(Cc3ccccc3)CC2)c2cccnc12 | 112 | . | - | . | 0.46 | .
O=C(Nc1cc2c3c(c1)C1CCCC1CN3CC1CCCC21)c1ccccc1 (stereo not drawn) | 88.8 | - | - | - | - | -
Cc1cc(O)c(/C=N/Nc2ccc(F)cc2)c(=O)o1 | 122 | - | - | - | . | -
Cc1ccc(/C=N/NC(=O)c2c(-c3ccccc3)noc2C)c(O)c1 | 112.4 | - | - | - | . | -
O=C1C2C(C3CC3)N3C(=O)CN(CC4CC4)C(=O)[C@@]3(Cc3ccccc3)C2C(=O)N1c1ccccc1 (stereo partly drawn) | . | . | . | . | - | .
CCc1ccc(CNC(=O)CCC(=O)N2Cc3cccc(OC)c3Oc3ncccc32)cc1 | 84.6 | - | - | - | - | -
O=C(CCCN1C(=O)c2cccc3cccc(c23)C1=O)N1CCN(c2ncccn2)CC1 | . | - | - | - | - | -
CCC(C)C(CNC)NCC(Cc1ccc(O)cc1)NCC(C)(C)C (stereo not drawn) | . | . | . | . | - | .
CCOC(=O)N1CCN(Cc2ccc(O)c3ncccc23)CC1 | 82 | - | - | . | - | -
O=[N+]([O-])c1cccc(C=Nc2cccc3ccccc23)c1O | 101 | - | - | - | . | -
COc1c(N2CC3CCCNC3C2)c(F)cc2c(=O)c(C(=O)O)cn(C3CC3)c12 (stereo not drawn) | . | . | . | . | 0.058 | .
COc1cccc(C(=O)NC2C(=O)N3C(C(=O)O)=C(COC(C)=O)CSC23)c1 (stereo not drawn) | . | - | - | - | . | -
Cc1cc(O)c(Sc2ncn[nH]2)cc1NS(=O)(=O)c1ccc(Cl)cc1 | . | - | - | - | - | -
NNC(=O)Nc1cccc(C(F)(F)F)c1 | - | - | - | - | - | -
CCOC1OC(C(=O)N2CCOCC2)=CC(c2ccccc2)C1CCCO (stereo not drawn) | . | . | . | . | - | .
Cc1nc(C)c(C(=O)Nc2cccc(Cl)c2)o1 | - | - | - | - | - | -
CCOC(=O)N=Nc1c2ccccc2c2nc3no[nH]c3nc12 | 112 | . | - | - | - | .
CC(=NNC(=O)CC1N=C(Cc2ccccc2)NNC1=O)c1ccncc1 (stereo not drawn) | . | . | . | . | - | .
CON=C(C(=O)NC1C(=O)N2C(C(=O)O)=C(COC(C)=O)CSC12)c1csc(N)n1 (stereo not drawn) | . | . | . | . | 0.063 | .
CC1CCN(Cc2c(C(=O)N/N=C/c3cc(Br)ccc3O)nnn2-c2nonc2N)CC1 | 82 | - | - | - | . | -
CC(=NNC(=S)Nc1ccc(C)cc1)c1ccccn1 | . | . | 13 | - | . | .
COc1ccc(-c2cc(C(=O)NNC(=S)NC(=O)c3c(-c4ccccc4)noc3C)[nH]n2)cc1 | 81.3 | - | - | - | - | -
CCOC(=O)C1C2COc3ccccc3C2N2C(=O)CN(CC3CCCO3)C(=O)[C@@]12C (stereo partly drawn) | . | . | . | . | - | .
O=C(COc1ccc2c(c1)CCC2)N1CCN(c2cccc(C(F)(F)F)c2)CC1 | 112 | - | - | - | - | -
Cc1cc(C(=O)OCC(=O)Nc2ccc(S(N)(=O)=O)cc2)c2ccccc2n1 | 127 | - | - | - | . | -
SMILES | Calb FLC | E coli growth-1 | phage Ecoli inh | Tat export inh | E coli growth-2 | AddAB inh
Oc1ccc(Cl)c2cccnc12 | . | . | - | - | 0.29 | .
O=c1[nH]c(=O)n(C2CC(O)C(CO)O2)cc1C(F)(F)F (stereo not drawn) | . | . | . | . | - | .
CON=CCC(=O)Nc1ccc(F)cc1 | . | . | . | . | - | .
CCc1cc(=S)n2c([nH]c3ccccc32)c1C#N | 97.1 | - | . | - | - | -
COC(=O)C1C[C@@]2(O)C(O)C(O)C(O)CC2N1Cc1ccc(C(C)(C)C)cc1 (stereo partly drawn) | . | . | . | . | - | .
NC(=S)N/N=C/c1ccc(C(F)(F)F)cc1 | - | - | - | - | . | -
O=c1[nH]c(=O)c2nnc(NN=Cc3ccc(O)cc3)nc2[nH]1 | . | . | . | . | - | .
O=C(NCc1ccc(F)cc1)c1ccc(CS(=O)(=O)Cc2ccccc2F)o1 | 95 | - | - | - | - | -
